In PubChem BioAssay AID1240 (Sanford-Burnham Center for Chemical Genomics, 2008):
Screen size: about 50,000 compounds; about 800 (1.6%) showed an effect of 50% or more. The sample holds strong results, similar compounds and a random draw of the others, so the mix is not that of the screen.

Target: Bcl-2-like protein 10 (Homo sapiens) (UniProt Q9HD36)
Assay: TR3 peptide-Bcl-B binding displacers, biochemical primary FP assay, phenotype converters (AID 1240);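 note: 0% = Bcl-B with tracer peptide and DMSO and 100% = tracer peptide lacking Bcl-B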
Details: GST-Bcl-B / FITC-TR3 peptide fluorescence polarization; stronger effect = higher value; compound at 3.75 mg/L

Bcl-2-like protein 10 (Homo sapiens), sequence (Q9HD36 whole entry, looked up): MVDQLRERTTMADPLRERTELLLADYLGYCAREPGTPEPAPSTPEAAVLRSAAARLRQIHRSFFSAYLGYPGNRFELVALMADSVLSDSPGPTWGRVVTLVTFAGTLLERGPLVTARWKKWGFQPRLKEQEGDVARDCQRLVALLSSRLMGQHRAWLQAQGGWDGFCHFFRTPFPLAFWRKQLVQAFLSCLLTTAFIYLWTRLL

Q: Which displacement does the source give for `O=C1c2ccc([N+](=O)[O-])cc2C(=O)C1c1ccc2ccccc2n1` (configuration not stated) here?
A: 7.6%

Q: Which displacement does the source give for `N=C(SC1CC(=O)N(c2cccc3ccccc23)C1=O)N1N=C(c2cccs2)CC1c1ccc(Br)cc1` (configuration not stated) here?
A: 85.7%

Q: Which displacement does the source give for `Cc1ccc(-c2ccccc2)n1-c1cccc(C(=O)O)c1` here?
A: 1.2%

Q: `CC(=O)Nc1nonc1-c1nc2ccccc2n1Cc1ccc(C(C)(C)C)cc1` was tested. Which displacement did it give?
A: 52.2%

Q: With `O=c1/c(=C/c2ccc(C(F)(F)F)cc2)sc2nc3ccccc3n12` as the compound, how does the displacement read?
A: 2%

Q: Which displacement does the source give for `CCN1C(=O)/C(=C\c2cc(Cl)c(OCCOc3cccc(OC)c3)c(OC)c2)SC1=S` here?
A: 2.9%

Q: With `CCOC(=O)c1ccc(-c2ccc(/C=C3/C(=O)NC(=O)N(c4ccccc4)C3=O)o2)cc1` as the compound, how does the displacement read?
A: 88.5%

Q: How did the displacement turn out when `O=C(O)CCCCCN1C(=O)C(O)=C(C(=O)/C=C/c2ccccc2)C1c1ccccc1F` (configuration not stated) was run?
A: 1.5%

Q: `O=c1c2ccccc2nc(/C=C/c2c[nH]c3ccccc23)n1-c1ccc([N+](=O)[O-])cc1` was tested. Which displacement did it give?
A: -62.9%

Q: Which displacement does the source give for `Cn1c2c(c(=O)n(C)c1=O)C(c1ccc(Br)cc1)C1=C(N2)c2ccccc2C1=O` (configuration not stated) here?
A: -10.4%

Q: `Cc1cc(C)c2c(N)c(C(=O)c3ccc(Br)cc3)sc2n1` was tested. Which displacement did it give?
A: -7.3%

Q: Which displacement does the source give for `CCc1ccccc1NC(=O)c1c(NC(=O)c2ccccc2Br)sc2c1CCC2` here?
A: -4.1%

Q: With `Cc1ccc(C(=O)NNC(=O)c2ccc3ccccc3c2O)cc1` as the compound, how does the displacement read?
A: 20.5%

Q: `COc1cccc(-c2csc(/C(C#N)=C/c3ccc(C)o3)n2)c1` was tested. Which displacement did it give?
A: -113%

Q: With `O=C(O)CCCC(=O)OCc1ccco1` as the compound, how does the displacement read?
A: 31.3%

Q: How did the displacement turn out when `CCOC(=O)c1c(N)sc(C(=O)Nc2ccccc2F)c1C` was run?
A: 12.7%

Q: How did the displacement turn out when `CN1C(=O)NC(=O)/C(=C/c2ccc(-c3ccc(Cl)c(Cl)c3)o2)C1=O` was run?
A: -7.2%

Q: For `COc1ccc(C2=N/C(=C/c3ccccc3F)C(=O)N2c2ccccc2)cc1`, which displacement is on record?
A: 125%

Q: With `COc1cc(CN=Cc2c(O)n(-c3ccc(F)cc3)c(=O)[nH]c2=O)cc(OC)c1` as the compound, how does the displacement read?
A: 84.7%

Q: Which displacement does the source give for `CCN(CC)CCNc1nc2nonc2nc1NCCN(CC)CC` here?
A: -0.5%

Q: For `CCc1ccc(-c2csc(N3N=C(c4cccs4)CC3c3ccc(F)cc3)n2)cc1` (configuration not stated), which displacement is on record?
A: 0.2%

Q: How did the displacement turn out when `COC(=O)c1ccc(C(=O)OC)c(NC(=O)COc2ccccc2Cl)c1` was run?
A: 73.8%

Q: `Cc1ccc(COc2c(Br)cc(/C=C(\C#N)c3nn(-c4ccccc4)c(N)c3C#N)cc2Br)cc1` was tested. Which displacement did it give?
A: 11.2%

Q: For `COc1ccc(NC(=S)NC(=O)c2cccs2)cc1`, which displacement is on record?
A: -9.3%

Q: With `CSc1nnc2c(n1)OC(C(=O)c1ccccc1)Nc1ccccc1-2` (configuration not stated) as the compound, how does the displacement read?
A: 13.5%

Q: How did the displacement turn out when `O=C(NC(=S)Nc1ccc(N2CCCCC2)c(Cl)c1)c1ccco1` was run?
A: -7.1%

Q: For `O=C(Cn1cc(/C=C2/C(=O)NC(=S)N(c3ccccc3)C2=O)c2ccccc21)Nc1ccccc1`, which displacement is on record?
A: 143%

Q: For `COc1ccc(N2C(=O)NC(=O)/C(=C\c3ccc(-c4ccccc4C(=O)O)o3)C2=O)cc1`, which displacement is on record?
A: -88.8%

Q: For `O=C(Cc1ccccc1)Nc1ccc(Cl)c(-c2nc3cc(Cl)ccc3o2)c1`, which displacement is on record?
A: -37.9%

Q: `CCOc1ccc(-c2csc(-c3cc4ccccc4oc3=O)n2)cc1` was tested. Which displacement did it give?
A: -2.8%

Q: How did the displacement turn out when `CCOC(=O)c1c(NC(=O)C(C)N2C(=O)c3ccccc3C2=O)sc2c1CCC(C)C2` (configuration not stated) was run?
A: 2.5%

Q: Which displacement does the source give for `COc1cc(NC(=O)CCCOc2ccccc2)c(OC)cc1Cl` here?
A: 71.9%

Q: How did the displacement turn out when `CN(C)CCOC(=O)C12CCC3CC(CC(C3)C1)C2` was run?
A: 11.3%

Q: Which displacement does the source give for `COc1ccc(/C=C2/SC(=O)N(CC(=O)Nc3cc(C)on3)C2=O)cc1OC` here?
A: 12.8%

Q: Which displacement does the source give for `CCN1C(=O)/C(=C\c2cn(Cc3ccccc3)c3ccccc23)SC1=S` here?
A: 3.3%

Q: For `CCOc1ccc(C2=C/C(=C/c3ccc(OC)cc3)C(=O)O2)cc1`, which displacement is on record?
A: -0.6%

Q: Which displacement does the source give for `Cc1cc(C=C2C(=O)c3ccccc3C2=O)c(C)n1-c1ccc(Cl)cc1` here?
A: 100%

Q: How did the displacement turn out when `Cc1cccc([N+](=O)[O-])c1N=Cc1ccc(N(C)C)cc1` was run?
A: -4.5%

Q: How did the displacement turn out when `CNS(=O)(=O)c1ccc(N/C=C(\C=O)c2nc3cc(Cl)ccc3o2)cc1` was run?
A: 12.6%

Q: With `COc1cc(/C=C2\SC(NC(C)=O)=NC2=O)cc2sc(=O)oc12` as the compound, how does the displacement read?
A: 24.7%

Q: With `CCOc1ccccc1C=Nc1ccccc1C(=O)Nc1ccccc1` as the compound, how does the displacement read?
A: -7.9%

Q: How did the displacement turn out when `Cc1ccsc1/C=C1\SC(N2CCN(C)CC2)=NC1=O` was run?
A: 3%

Q: For `O=C(CSc1ccc(Cl)cc1)NCCc1ccc(F)cc1`, which displacement is on record?
A: -8.3%

Q: With `CCOc1ccc(C(=O)Nc2cccc3nsnc23)cc1Cl` as the compound, how does the displacement read?
A: 30.9%

Q: Which displacement does the source give for `C=CCN1C(=O)/C(=C\c2ccc(OCc3cccc4ccccc34)cc2)SC1=S` here?
A: 87.1%

Q: With `COc1cccc(OCCNC(=O)c2cc(OC)c(OC)c(OC)c2)c1` as the compound, how does the displacement read?
A: 11.6%

Q: Which displacement does the source give for `Cc1ccsc1/C=C1/SC(N2CCCC2)=NC1=O` here?
A: 1.4%

Q: For `Cc1ccc(-c2cc(-c3ccncc3)c(C#N)c(N)c2C#N)cc1`, which displacement is on record?
A: 21.2%

Q: How did the displacement turn out when `CC(C)c1nnc(NC(=O)Nc2ccc(Cl)c(Cl)c2)s1` was run?
A: 98.2%

Q: Which displacement does the source give for `N/C(Cc1cccc2ccccc12)=N\OC(=O)c1ccc(F)cc1` here?
A: 31.7%

Q: For `Cc1cc(/C=C2\C(=O)NC(=S)N(c3ccc(Cl)cc3)C2=O)c(C)n1C`, which displacement is on record?
A: 29.5%

Q: Which displacement does the source give for `CCC(=O)Nc1ccc2oc(-c3ccccc3Br)nc2c1` here?
A: 8.7%

Q: With `CCOc1ccc(/C=C2/SC(NC(C)=O)=NC2=O)cc1` as the compound, how does the displacement read?
A: 132%

Q: How did the displacement turn out when `Cc1cc(OCC(O)CNC(C)C)cc(C)c1Cl` (configuration not stated) was run?
A: 3.1%

Q: `CC(C)C(=O)Nc1cc(C(F)(F)F)cc(C(F)(F)F)c1` was tested. Which displacement did it give?
A: -2.9%

Q: With `CN(C)c1ccc(CC2(CC(=O)c3ccccc3)C(=O)c3ccccc3C2=O)cc1` as the compound, how does the displacement read?
A: 1.8%

Q: With `O=C(Nc1cccnc1)c1cccc(C(=O)Nc2cccnc2)n1` as the compound, how does the displacement read?
A: -7.2%

Q: With `COc1ccc(OCCCCN2CCN(C)CC2)cc1` as the compound, how does the displacement read?
A: -5.8%

Q: Which displacement does the source give for `COc1ccc(-c2c(C#N)c(N)nc3c2CCCCC3)cc1OC` here?
A: -2.3%

Q: Which displacement does the source give for `O=C1c2ccccc2C(=O)c2c(NC(=O)C3CC4CCC3C4)cccc21` (configuration not stated) here?
A: -7.7%

Q: Which displacement does the source give for `N#C/C(=C/c1ccc(Cl)cc1)C(=O)Nc1ccc(O)cc1` here?
A: 7.1%

Q: How did the displacement turn out when `O=C(c1cccc(F)c1)N1CCN(c2ccc([N+](=O)[O-])cc2)CC1` was run?
A: 118%

Q: Which displacement does the source give for `CCOC(=O)N1CCN(C(=O)Nc2ccc3nc4c5ccccc5c5ccccc5c4nc3c2)CC1` here?
A: 22.4%

Q: For `COc1ccc(NC(=O)c2cc(-c3ccc(OC)cc3OC)nc3ccccc23)c(OC)c1`, which displacement is on record?
A: -0.8%

Q: With `CCCOc1ccc(N2C(=O)C3C4C=CC(C4=C(C)C)C3C2=O)cc1` (configuration not stated) as the compound, how does the displacement read?
A: 9.9%

Q: `O=C(N/N=C/c1cccnc1)c1ccco1` was tested. Which displacement did it give?
A: 18.4%

Q: For `O=C(Nc1cccc(C(F)(F)F)c1)c1nn2c(c1Br)NC(c1cccs1)CC2C(F)(F)F` (configuration not stated), which displacement is on record?
A: 4.5%
